Screens as filed in PubChem.
Only some compounds are listed: those with a hit (about 17% of all), similar ones and a draw of the others.
TGFb inhibitor: TGF-b pathway inhibition; Potency, µM (titrated, usually from 46.1 µM), most hits filed as inhibitors; actives 1.2% (n = 410,000); HepG2 CAGA-GFP TGF-b/SMAD3 reporter, GFP fluorescence, 18 h; TGF-beta stimulated, 500 pg/mL final; note: nearly all actives have a fitted effect of over 65% in size
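GFP signal (ex488/em500-530) from TGF-beta-stimulated HEPG2 CAGA-GFP cells, 500 pg/mL final, 18 h at 37 degrees C in DMEM plus 1% FBS, normalized to unstimulated and DMSO-stimulated controls.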
HepG2 tox: HepG2 cytotoxicity, counter-screen for TGF-b inhibitors; HepG2 CAGA-GFP viability, ATP luminescence, 18 h; Potency, µM (doses to about 46.1 µM), hits mostly cytotoxic; actives 0.76% (n = 410,000); AID 588856
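HepG2 CAGA-GFP cells (1000/well, DMEM with 1% FBS) received compound, then TGF-beta at 500 pg/mL final, and were incubated 18 hours at 37 degrees C. Viability was read by CellTiter-Glo luminescence. Media-only wells were set as complete cell-killing and DMSO as no toxicity.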
DT40 TDP1 CPT: growth inhibition of DT40 Tdp1-/-;hTDP1 cells with camptothecin (screen for TDP1 inhibitors); chicken DT40 Tdp1-/-;hTDP1 cells + 20 nM CPT, ATP luminescence, 48 h; AID 686979; actives 12% (n = 420,000); Potency, µM (series often up to 46.2 µM), hits mostly inhibitors; note: nearly all actives have a fitted effect of over 55% in size
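Chicken DT40 Tdp1-/- cells stably complemented with human TDP1 were seeded at 400 cells/well in medium containing 20 nM camptothecin, exposed to pin-transferred compounds, and grown at 37 °C for at least 48 hr. Viability was read as ATP luminescence.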
ATXN2 expr inh: ATXN2 expression inhibition; HEK-293 ATXN2-luciferase reporter, luminescence, 24 h; Potency, µM (top dose mostly 57 µM), actives largely listed as inhibitors; actives 0.72% (n = 360,000); AID 1745845; note: nearly all actives have a fitted effect of over 55% in size
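ATXN2-luciferase reporter cells (luciferase flanked by upstream and downstream ATXN2 gene portions) were treated 24 h at 37 °C with compounds at up to 57 uM. SteadyGlo luminescence gave expression; GF-AFC fluorescence gave viability.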
ATXN viability: reduces viability in counter-screen for ATXN expression inhibitors; S2 cells (HEK-293 line with an ATXN2-luciferase reporter) viability, CellTiter-Fluor protease fluorescence, 24 h; Potency, µM (highest dose often 56.7 µM), actives largely listed as cytotoxic; actives 0.49% (n = 400,000); note: nearly all actives have a fitted effect of over 40% in size
DT40 TDP1 no CPT: qHTS for Inhibitors of human tyrosyl-DNA phosphodiesterase 1 (TDP1): qHTS in cells in absence of CPT; DT40 Tdp1-/- hTDP1 cells, no CPT, ATP luminescence, 48 h; Potency, µM (top dose mostly 46.2 µM), most hits filed as inhibitors; actives 15% (n = 420,000); note: nearly all actives have a fitted effect of over 55% in size
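DT40 Tdp1-/-;hTDP1 cells, no CPT (DMSO vehicle only), 400 cells/well; compounds pin-transferred; ≥48 hr, 37 °C; CellTiter-Glo 30 min RT dark, luminescence read.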
Hits are given with their value; . = inactive; ? = inconclusive; / = not tested or not shown; ! = a repeat was not active; [ ] = dose if it differs, or a comment. Calls come from the whole dose curve; as a rule, active = well fitted curve in the direction sought with a large enough effect; inconclusive = small, poorly fitted or top-dose-only effect, or another doubt; inactive = no such curve, though single readings can be large; an effect the other way counts as inactive or inconclusive.

SMILES | TGFb inhibitor | HepG2 tox | DT40 TDP1 CPT | ATXN2 expr inh | ATXN viability | DT40 TDP1 no CPT
O=C(Nc1ccccn1)c1ccc2ccccc2c1O | . | . | . | . | ? | 15µM
CCOc1ccc(NC(=O)CSc2nnnn2-c2ccc(C(N)=O)cc2)cc1 | . | . | . | . | . | .
CC(C)Cn1nc(C(=O)NCc2ccccc2CN2CCCC2)c2ccccc2c1=O | . | . | ? | . | . | ?
COc1ccc(N(CC(=O)Nc2ccc(S(=O)(=O)N3CCOCC3)cc2)S(=O)(=O)c2ccccc2)cc1 | . | . | 16µM | . | . | 18µM
COC(=O)[C@]12CCCCC=C1N(CCc1ccc(OC)c(OC)c1)C(=O)[C@H](CC(=O)NCc1cccc(C(F)(F)F)c1)C2 | / | / | ? | / | / | 16µM
COCCn1c(=O)c(-c2cccs2)nc2cnc(Oc3ccccc3)nc21 | / | / | ? | / | / | .
CCC(=O)N1c2ccccc2CC1C(=O)NCCc1ccc(OC)cc1OC (stereo unspecified) | . | . | ? | . | . | ?
Cc1ccc(S(=O)(=O)N[C@@H](C)C(=O)OCC(=O)N2c3ccccc3NC(=O)C2(C)C)cc1 | . | . | . | / | . | .
O=C(Oc1cccc(-c2cnc3ccccc3n2)c1)c1ccco1 | ? | . | . | . | . | .
Cc1cc(CN2CCCC(C(=O)Nc3ccc(-c4nc5ccccc5[nH]4)cc3)C2)n[nH]1 (stereo unspecified) | . | . | 18µM | . | . | ?
CSc1nc2nc(Cl)c(Cl)nc2[nH]1 | . | . | ? | / | . | ?
CN(CC(=O)NCc1ccco1)S(=O)(=O)c1ccc(F)cc1 | . | . | . | . | . | .
CCCN1CCN(C(=O)c2cc(COc3ccc(F)c(F)c3)on2)CC1 | . | . | . | . | . | .
COc1cc(OC)cc(-c2c(-c3cccs3)c3cc(-c4ccc5c(c4)OCO5)ccc3n2C)c1 | . | . | ? | . | . | ?
COC(=O)c1cccc(NC(=O)/C=C/c2cccc([N+](=O)[O-])c2)c1 | . | . | ? | . | . | 12.6µM
O=C(N/N=C/c1ccc([N+](=O)[O-])o1)c1cn(-c2ccccc2)nc1-c1ccccc1 | ? | . | ? | .[11.3 µM] | . | 6.51µM
Cn1c(/C(C#N)=C(\O)c2ccc([N+](=O)[O-])s2)nc2ccccc21 | . | . | . | . | . | .
COc1cccc(/C=C/C(=O)Nc2ccc3nc(N4CCN(C)CC4)cc(C)c3c2)c1OC | ? | . | 6.51µM | . | ? | 5.17µM
COc1ccccc1CNC(=O)c1ccc(-c2nc(CS(=O)c3ccc(C)cc3)c(C)o2)cc1 (stereo unspecified) | . | . | ? | . | . | 13µM
COc1ccc(N2CCN(C(=O)CCc3c(C)nc4c(-c5ccccc5)c(C)nn4c3C)CC2)cc1 | ? | . | 23.1µM | . | ? | 18.4µM
O=C(NCCNc1ccc([N+](=O)[O-])cc1C(F)(F)F)c1ccccc1F | . | . | ? | . | . | ?
CN(C(=O)CSc1cccc[n+]1[O-])c1ccccc1 | . | . | . | . | . | .
CNC(=O)c1cnn(-c2nc(N)c3ncn([C@@H]4O[C@H](CO)[C@@H](O)[C@H]4O)c3n2)c1 | / | / | / | . | . | /
O=C(CCN1CCC2CCC(C2)C1)c1ccccc1 (stereo unspecified) | . | . | 2.6µM | . | . | 2.6µM
CC(=O)Nc1ccc(CN2CCc3c([nH]c4ccccc34)C2C(C)(C)C)cc1 (stereo unspecified) | . | . | . | . | . | .
